The values that follow come from PubChem BioAssay (NCATS).

The target of assay [1] is Cytochrome P450 3A4 (Homo sapiens) (UniProt P08684). The experiment in a line: qHTS Assay for Inhibitors and Substrates of Cytochrome P450 3A4 (AID 884). Note: series mostly up to about 57 µM; nearly all actives have a fitted effect of over 50% in size. Summed up: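 Luminescent readout of luciferin produced by CYP3A4 (20 nM) dealkylation of Luciferin-PPXE, 25 uM (its KM). NADPH-driven reaction ran 60 min at RT after 10 min compound preincubation; data scaled to 57 uM ketoconazole as 100% inhibition.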
Chain of Cytochrome P450 3A4 (Homo sapiens) (P08684 whole entry, looked up): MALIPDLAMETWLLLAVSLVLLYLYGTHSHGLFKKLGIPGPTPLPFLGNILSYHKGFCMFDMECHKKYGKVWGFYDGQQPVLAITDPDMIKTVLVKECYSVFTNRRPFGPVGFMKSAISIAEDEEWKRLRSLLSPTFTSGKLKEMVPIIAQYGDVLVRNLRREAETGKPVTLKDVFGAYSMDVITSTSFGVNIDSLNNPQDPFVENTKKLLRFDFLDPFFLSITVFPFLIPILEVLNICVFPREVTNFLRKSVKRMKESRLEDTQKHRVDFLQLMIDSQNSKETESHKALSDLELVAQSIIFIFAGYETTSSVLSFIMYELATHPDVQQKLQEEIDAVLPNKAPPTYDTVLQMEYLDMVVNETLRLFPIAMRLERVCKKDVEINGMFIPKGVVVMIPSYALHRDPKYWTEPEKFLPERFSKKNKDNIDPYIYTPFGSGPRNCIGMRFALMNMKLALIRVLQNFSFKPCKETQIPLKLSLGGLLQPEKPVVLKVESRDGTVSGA

A short description of assay [2]: Confirmation and Secondary Assay for Modulators of Hemoglobin Beta Chain Splicing at IVS2 654 locus (AID 910).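 Note: HeLa cells stably carrying EGFP split by mutant beta-globin IVS2-654 intron.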 The method, boiled down: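 HeLa cells stably expressing EGFP interrupted by β-globin IVS2-654 intron, seeded overnight in Opti-MEM/2% FCS, then treated 2 days at 37 °C. Restored splicing read as total peak GFP intensity per well by laser scanning cytometry (488 nm excitation, 500–520 nm emission); 500 nM antisense PNA as control.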

Assay [3] has as its target Cytochrome P450 2C9 (Homo sapiens) (UniProt P11712). The assay can be described thus: qHTS Assay for Inhibitors and Substrates of Cytochrome P450 2C9 (AID 883). Note: potency is the fitted concentration of half-maximal effect; nearly all actives have a fitted effect of over 60% in size. Summed up:
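Signal: luciferase luminescence reporting luciferin produced by CYP2C9. Conditions: 10nM enzyme, Luciferin-H 100uM at KM, 25mM KPO4, 37C, 60 min NADPH-driven reaction. Reference: 57uM sulphaphenazole as 100% inhibition.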
(In general: In qHTS, concentration-response curves come from the screen itself.)

The target in assay [4] is Cytochrome P450 2C19 (Homo sapiens) (UniProt P33261). The experiment in a line: qHTS Assay for Inhibitors and Substrates of Cytochrome P450 2C19 (AID 899). Note: potency is the fitted concentration of half-maximal effect; nearly all actives have a fitted effect of over 60% in size. Summed up:
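Signal comes from luciferase acting on luciferin released by CYP2C19-mediated hydroxylation of Luciferin-H EGE, 10uM (KM). Assay mix: 5nM enzyme, 50mM KPO4; 60 min at 37C with NADPH regeneration. Data normalized against 57uM ketoconazole.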

Assay [5] has as its target Cytochrome P450 2D6 (Homo sapiens) (UniProt P10635). The assay can be described thus: qHTS Assay for Inhibitors and Substrates of Cytochrome P450 2D6 (AID 891). Note: potency is the fitted concentration of half-maximal effect; nearly all actives have a fitted effect of over 60% in size. The method, boiled down: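 Luminescent read-out of luciferin formed by 5 nM human CYP2D6 demethylating 30 uM Luciferin-ME EGE (Km level) over 60 min at room temperature after NADPH regeneration addition. Data normalized to full inhibition by 1.43 uM quinidine.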

Values without a mark were called inactive. Results filed as inconclusive are left out. Entries that show only a call come without a potency. Active and inactive are the calls of the source. Calls come from the whole dose curve; as a rule, active = well fitted curve in the direction sought with a large enough effect; inconclusive = small, poorly fitted or top-dose-only effect, or another doubt; inactive = no such curve, though single readings can be large; an effect the other way counts as inactive or inconclusive.

Chain of Cytochrome P450 2C9 (Homo sapiens) (P11712 whole entry, looked up): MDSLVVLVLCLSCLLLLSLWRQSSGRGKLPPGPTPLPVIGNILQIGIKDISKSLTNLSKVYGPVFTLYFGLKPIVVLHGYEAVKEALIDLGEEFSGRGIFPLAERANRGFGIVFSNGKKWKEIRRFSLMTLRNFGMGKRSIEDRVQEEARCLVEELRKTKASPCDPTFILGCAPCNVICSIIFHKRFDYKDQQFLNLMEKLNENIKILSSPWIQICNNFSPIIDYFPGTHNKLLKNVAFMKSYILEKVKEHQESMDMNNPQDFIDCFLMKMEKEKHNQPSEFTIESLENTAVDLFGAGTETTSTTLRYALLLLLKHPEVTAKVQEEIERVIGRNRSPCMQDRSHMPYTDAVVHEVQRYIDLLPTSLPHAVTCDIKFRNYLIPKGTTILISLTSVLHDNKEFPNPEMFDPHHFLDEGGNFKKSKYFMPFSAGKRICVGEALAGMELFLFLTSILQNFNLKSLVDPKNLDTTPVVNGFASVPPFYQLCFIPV
Chain of Cytochrome P450 2D6 (Homo sapiens) (P10635 whole entry, looked up): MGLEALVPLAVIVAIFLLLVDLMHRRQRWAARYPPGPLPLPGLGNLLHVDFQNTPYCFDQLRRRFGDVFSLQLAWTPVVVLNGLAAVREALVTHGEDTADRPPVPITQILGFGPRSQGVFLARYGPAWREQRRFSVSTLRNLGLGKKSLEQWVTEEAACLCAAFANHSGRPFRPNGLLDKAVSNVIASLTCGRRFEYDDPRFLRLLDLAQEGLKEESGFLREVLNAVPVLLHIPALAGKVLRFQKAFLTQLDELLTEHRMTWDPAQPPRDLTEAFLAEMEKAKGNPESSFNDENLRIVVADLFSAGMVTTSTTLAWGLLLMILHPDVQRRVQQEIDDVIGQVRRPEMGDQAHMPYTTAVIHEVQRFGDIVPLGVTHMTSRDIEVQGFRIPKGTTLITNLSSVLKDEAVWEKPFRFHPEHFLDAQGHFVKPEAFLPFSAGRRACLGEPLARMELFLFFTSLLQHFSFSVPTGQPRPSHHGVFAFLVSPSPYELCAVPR
Chain of Cytochrome P450 2C19 (Homo sapiens) (P33261 whole entry, looked up): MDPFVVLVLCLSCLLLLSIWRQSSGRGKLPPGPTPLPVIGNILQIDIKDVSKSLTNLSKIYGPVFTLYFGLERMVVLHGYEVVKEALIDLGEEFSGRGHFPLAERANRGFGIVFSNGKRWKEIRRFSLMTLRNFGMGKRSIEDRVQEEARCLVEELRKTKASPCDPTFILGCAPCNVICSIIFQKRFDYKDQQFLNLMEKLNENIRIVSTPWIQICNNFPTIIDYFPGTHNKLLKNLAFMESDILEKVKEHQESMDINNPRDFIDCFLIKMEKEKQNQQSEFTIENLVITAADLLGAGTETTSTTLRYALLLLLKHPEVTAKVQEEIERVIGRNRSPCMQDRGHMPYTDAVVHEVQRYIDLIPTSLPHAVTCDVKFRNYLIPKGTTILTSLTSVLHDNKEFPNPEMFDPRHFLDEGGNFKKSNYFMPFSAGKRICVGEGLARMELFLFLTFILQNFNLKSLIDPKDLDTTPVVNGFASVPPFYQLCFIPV

For `Cc1c(C(N)=O)cc([N+](=O)[O-])cc1[N+](=O)[O-]`, the Potency result in assay [1] is “inactive”. For the same compound, in assay [2], the compound was classed as inactive.
`CC(Cc1cccc(C(F)(F)F)c1)NCCOC(=O)c1ccccc1` (stereo not drawn): the outcome in assay [2] was inactive.
`CC(CCc1ccccc1)NCC(O)c1ccc(O)c(C(N)=O)c1` (stereo not drawn): the Potency result in assay [1] is “inactive”. The outcome in assay [2] was inactive.
As to `CCN1CCN(c2cc3c(cc2F)c(=O)c(C(=O)O)cn3C2CC2)CC1`, the Potency entry in assay [1] was “inactive”. Further, the result in assay [2] was inactive.
On to `COc1ccc(OC)c(C(O)CNC(=O)CN)c1` (stereo not drawn), for which, in assay [2], the outcome was inactive.
Consider `Oc1c(I)cc(I)c2cccnc12`, for which the Potency result in assay [1] is “inactive”. The call in assay [2] was inactive.
As for `CO/N=C1\CN(c2nc3c(cc2F)c(=O)c(C(=O)O)cn3C2CC2)CC1CN` (stereo not drawn), the Potency entry in assay [1] was “inactive”. For the same compound, the compound was called inactive in assay [2].
Take `CCN(CC)CCOC(=O)C(c1ccccc1)C1CCCCC1` (stereo not drawn): the compound was classed as inactive in assay [2].
Turning to `Oc1ccc(Cl)c2cccnc12`, the Potency result in assay [1] was “inactive”. In addition, the call in assay [2] was inactive.
For `CCOc1ccc(Cc2nccc3cc(OCC)c(OCC)cc23)cc1OCC`, in assay [3], the Potency was 3.98 µM (active). In addition, the compound was called inactive in assay [2].
Regarding `CCCCC(CC)CN=C(N)NC(N)=NCCCCCCN=C(N)NC(N)=NCC(CC)CCCC` (stereo not drawn), the outcome in assay [2] was inactive.
Turning to `CCCCC1=NC2(CCCC2)C(=O)N1Cc1ccc(-c2ccccc2-c2nn[nH]n2)cc1`, the outcome in assay [2] was inactive.
As to `COc1cc(OC)cc(OC)c1`, the Potency entry in assay [1] was “inactive”. Besides, the compound was called inactive in assay [2].
As to `CCN(CCCc1ccccc1)CCCc1ccccc1`, the Potency entry in assay [1] is “inactive”. In assay [2], the compound was classed as inactive.
`COc1ccc(C2C(=O)c3ccccc3C2=O)cc1`: the Potency result in assay [1] is “inactive”. Moreover, the result in assay [2] was inactive.
On to `O=C(OCC(O)CO)c1ccccc1Nc1ccnc2cc(Cl)ccc12` (stereo not drawn), for which the compound was called inactive in assay [2].
With `Cc1ccc(C(=O)C(C)CN2CCCCC2)cc1` (stereo not drawn), in assay [1], the Potency result is “inactive”. Moreover, the compound was called inactive in assay [2].
`COc1c2occc2c(OC)c2c(=O)cc(C)oc12`: in assay [2], the compound was called inactive.
Same read-out and setting: the entry for `C/C=C(/C(=C/C)c1ccc(O)cc1)c1ccc(O)cc1` is “inactive”.
`CCOc1ccc2nc3cc(N)ccc3c(N)c2c1`: in assay [1], the Potency entry was “inactive”. The call in assay [2] was inactive.
With `O=C1OCCN1/N=C/c1ccc([N+](=O)[O-])o1`, the compound was classed as inactive in assay [2].
`CC(=O)Nc1c(I)cc(I)c(C(=O)O)c1I`: in assay [1], the Potency entry is “inactive”. Moreover, in assay [2], the result was inactive.
As to `C[C@@H]1CN(CCCn2c3ccccc3c3ccccc32)C[C@H](C)N1`, the Potency in assay [4] is 3.16 µM (active).
For the compound `CCCCCCCCCCCCCCCCOP(=O)([O-])OCC[N+](C)(C)C`, the Potency result in assay [1] is “inactive”. In assay [2], the result was inactive.
As to `CCCCOc1ccc(C(=O)CCN2CCCCC2)cc1`, the Potency in assay [3] was 2.51 µM (active); in assay [5], 5.01 µM (active). Further, the result in assay [2] was inactive.
As to `CC(C)(CO)[C@@H](O)C(=O)NCCCO`, the Potency result in assay [1] is “inactive”.
For the compound `OCc1ccccc1O`, the Potency entry in assay [1] was “inactive”. Moreover, in assay [2], the result was inactive.
For the compound `CCCCOc1cc(C(=O)NCCN(CC)CC)c2ccccc2n1`, the Potency result in assay [1] is “inactive”. In addition, the compound was called inactive in assay [2].
Take `c1ccc(-c2ccc(C(c3ccccc3)n3ccnc3)cc2)cc1` (stereo not drawn): in assay [2], the compound was called inactive.
The same measure, in the same setting: for `CCCC(=O)Nc1ccc(OCC(O)CNC(C)C)c(C(C)=O)c1` (stereo not drawn) the value was “inactive”.
